Source: PubChem BioAssay (Broad Institute)
The list is a sample of the results.
aSyn 5UTR act = Activators via SNCA 5'UTR binding, MLPCN; alpha-synuclein 5'UTR reporter, activators screen; activity score, % (tested at 7.5 µM), hits read low; 300,000 tested, 7.1% active; AID 1814; in the data active = activity score below about -60%
Hits are given with their value; n = inactive.

SMILES	aSyn 5UTR act
Cc1ccc2nc(-c3ccc(NC(=S)NC4CC(C)(C)NC(C)(C)C4)cc3)sc2c1	n
CC1CCC(NC(=O)N(CCCl)N=O)CC1 (stereo not given)	-137.7
Cc1onc(-c2ccccc2)c1C(=O)OCCOc1cccc(Cl)c1	-69.8
CN(c1ccc(C(=O)Nc2cccc(O)c2)cc1)S(=O)(=O)c1ccccc1	-104.5
Cc1ccc(NC(=O)c2ccc(OCC3CCCO3)cc2)cc1 (stereo not given)	-122.8
CCCNC(=O)c1cc(-c2ccc(Br)cc2)on1	-85.1
c1ccc(Oc2ccc3ccccc3n2)cc1	-129
COc1cc2c(cc1OC)-c1cc(Nc3ccc(N(C)C)cc3)nc(=O)n1CC2	n
O=C(Nc1ccc(F)cc1F)c1ccc2ncsc2c1	-120.0
CCC(C)NC(=O)c1cn(-c2cccc(C)n2)cn1 (stereo not given)	-110
Cc1ccc(C(=O)NC2CCc3ccccc3C2=O)cc1 (stereo not given)	-169
O=C(NC(=S)Nc1nc2c(ccc3ccccc32)s1)c1cccs1	-63.2
Brc1ccsc1-c1csc(-c2ccncc2)n1	-106
COc1ccccc1-c1cc(C(F)(F)F)nc(S(=O)(=O)CCCC(=O)Nc2cc(C)on2)n1	-65.3
CC(C)/C(=N\NC(=O)Nc1ccccc1)c1ccccc1	-70
Cc1csc2ncc(C(=O)Nc3ccccc3F)c(=O)n12	-205
CCOC(=O)N1CC=C2C(C#N)=C(N)C(C#N)(C#N)[C@H](c3ccccc3OCC)[C@H]2C1	-90
CCN(CC)c1ccc(NC(=O)Nc2ccccc2C(F)(F)F)cc1	-80
Cc1nn(-c2ccccc2)c2c1C(O)n1c(nc3ccccc31)S2 (stereo not given)	-67
Cc1cc(SCC(=O)N/N=C/c2ccc(O)cc2O)nc2ccccc12	n
CCc1ccc(-c2cc(-c3n[nH]c(=S)n3CC)c3ccccc3n2)cc1	-69
Cc1ccccc1NC(=O)CSc1nc2ccccc2o1	-158
Oc1ccccc1-c1nnc(SCCN2CCOCC2)n1Cc1ccccc1	n
COc1cc([N+](=O)[O-])ccc1NC(=S)Nc1cccc(C(=O)O)c1	-71.8
CCCc1cc2c(cc1NC(=O)c1ccc(C(C)(C)C)cc1)OCO2	-74
SMILES	aSyn 5UTR act
C/C(CC(=O)Nc1ccc(F)cc1)=N\NC(=O)c1ccccn1	-64
COc1ccc(CSc2nnc(C)s2)cc1F	-127
CC(C)c1ccc(C(=O)NNC(=O)C2C3CCC(C3)C2C(=O)O)cc1 (stereo not given)	-115.3
Cc1ccc(NC(=O)c2ccc3snnc3c2)cc1	-226.5
CCc1ccc(/C=N/NC(=O)c2cc(-c3ccncc3)nc3ccccc23)s1	n
COc1ccc(-c2nc(-c3ccc(NC(=O)c4ccc(Br)o4)cc3)no2)cc1OC	-136
C=CCn1c(=O)c(C(=O)Nc2ccccc2S(N)(=O)=O)c(O)c2ccccc21	-156
OC(COc1ccc2cc(Br)ccc2c1)CN1CCCC1 (stereo not given)	-97
CCOC(=O)c1ccc(CNCc2ccccc2)cc1	-66
Cc1ccc(OCC(=O)Nc2ccc3c(c2)OCO3)c([N+](=O)[O-])n1	-111
CCOC(=O)Cc1csc(-n2sc3ccccc3c2=O)n1	-88.7
CCCCN1C(=O)Cc2c1nc(N)c1c(N)nc(N(CCC)CCC)c(C#N)c21	n
O=C(NC(=S)Nc1ccc2ncccc2c1)c1ccccc1	-137
CCN(CC)c1ccc(NC(=O)CCCCC(=O)Nc2ccc(N(CC)CC)cc2)cc1	n
CCOC(=O)c1c(C)c(C(=O)NCCc2ccccc2)c(C)n1C	-80
CCCS(=O)(=O)N1CCC(C(=O)NC2CCC(C)CC2)CC1 (stereo not given)	-64
Cc1ccccc1OCCCCn1cnc2ccccc21	-83
Cc1ccc2nc(NC(=O)c3ccccn3)sc2c1	n
Cc1ccc2nc3ccc(N4CCCCCCC4)nn3c(=O)c2c1	-150.2
Cc1ccc(NCc2ccccc2O)cc1C	-116.5
O=C(Cc1ccc(Cl)cc1)Nc1ccc(-c2cc3ccccc3oc2=O)c(Cl)c1	n
Cc1nn(Cc2ccc(Cl)c(Cl)c2)c(C)c1NC(=O)c1cc(-c2ccc3c(c2)OCO3)on1	n
COc1cccc(C(=O)Nc2ccc(NC(=O)c3ccco3)nc2)c1	-161.8
Cc1nc2nc(-c3ccccc3)[nH]n2c(=O)c1C	-119
Cc1cc(C)nc(N/N=C/c2ccccc2OCc2ccc(Br)cc2)n1	-144
SMILES	aSyn 5UTR act
O=C(NCCOc1ccccc1)c1cc2ccccc2o1	-81.3
CN1CCN(c2ccccc2NC(=O)c2cc3c(s2)-c2ccccc2OC3)CC1	-70.5
CC1=C(CO)C(=O)OC([C@@H](C)C2CC[C@H]3C4C[C@H]5O[C@]56[C@@H](O)C=CC(=O)[C@]6(C)C4CC[C@]23C)C1 (stereo not given in full)	-91
CC(=C/c1ccc(C(C)C)cc1)/C=N/NC(=O)CSc1ccccn1	-164
COc1cc(/C=N/Nc2nc3ccccc3[nH]2)ccc1O	-270.3
COc1ccccc1OCc1cc(-c2ccccc2)no1	-224.5
CCC(=O)NC(=S)Nc1ccc(NC(=S)NC(=O)c2ccccc2)cc1	-103.9
CSc1ccc(N=Nc2c(C)[nH]n(C)c2=O)cc1	-62.1
Cc1cccc(-n2cnc(C(=O)NC3CCCCCC3)c2)n1	-101
CCOC(=O)c1ccc(-c2ccc(/C=C(\C#N)C(=O)NCC3CCCO3)o2)cc1 (stereo not given)	-84.9
Cc1ccc(NC(=O)c2ccc(CSc3ccccn3)cc2)cc1	-92.9
COc1ccc(C(=O)Nc2ccccc2C(=O)Nc2cccnc2)cc1	-80.3
O=C(Nc1nc(-c2cccs2)cs1)c1ccc(Cl)cc1	-88
O=[N+]([O-])c1ccc(-c2cn3ccccc3n2)cc1	-147.8
CCOC(=O)/C(C#N)=C/c1cc2ccccc2nc1Cl	-79.7
Cn1cccc1CNC(=O)Nc1ccc(Cl)c(Cl)c1	-212.1
Cc1csc(NC(=O)c2sc3nc(-c4cccs4)ccc3c2N)n1	-228
COC(=O)c1ccc(-c2noc(CN3C[C@H]4CC[C@H]3C4)n2)cc1	-119.5
Cc1ccc(-c2cc(N)n[nH]2)cc1	-73.2
c1ccc(Nc2nnc(-c3cccc4ccccc34)o2)cc1	-93
Oc1cccc2ccc(/C=C/c3c(F)cccc3Cl)nc12	-114
Fc1ccc(/C=N/NC2=Nc3cccc4cccc2c34)cc1	-294.1
O=C(C1CC(c2ccccc2O)=NO1)N1CCCCC1 (stereo not given)	-112.1
O=C(Nc1nc2ccc(F)cc2s1)C1CCCO1 (stereo not given)	-145.2
O=C(NCCCn1ccnc1)c1cc2ccccc2oc1=O	-65
SMILES	aSyn 5UTR act
Cc1ccnc(NC(=O)CCCNC(=O)c2ccc(Cl)cc2)c1	-182
c1ccc(N2CCN(c3cnc4ccccc4n3)CC2)cc1	-77
CN1C2=CC=CC=CC2=[N+](C)C12C([N+](=O)[O-])=CC(=[N+]([O-])[O-])C=C2[N+](=O)[O-] (stereo not given)	-73
COc1ccc(/C=C2\SC(=S)N(CCCC(=O)N3CCCCC3CCO)C2=O)cc1 (stereo not given)	n
COC(=O)N(C)c1nc2ccccc2s1	-76.9
O=C(N/N=C/c1cc(Br)ccc1O)c1ccccc1Cl	n
Cc1ccc(C2=N/C(=C/N3CCOCC3)C(=O)O2)cc1	-100
Cc1cc(C)cc(-c2nc(-c3ccncc3)no2)c1	-149
COc1ccc(-c2cn3cccc(C)c3n2)cc1Br	-259.0
N/C(=N\NC(=O)c1cccs1)c1cc2ccccc2oc1=O	-64
Cn1c2ccccc2c(=O)c2cc(C#Cc3ccccn3)ccc21	-127.0
N#Cc1nc(-c2cccs2)oc1NCCc1ccccc1	-111
CCOc1ccc(C(=O)Nc2cccc([N+](=O)[O-])c2)cc1Br	-138
Fc1cccc2sc(N3CCCCC3)nc12	-116
Cc1cc(O)c(NC(=O)c2cc([N+](=O)[O-])ccc2Cl)cc1C	-106.4
